Measured values as given in PubChem BioAssay.
Values without a mark were called inactive. Activity calls are given as the source filed them. How the calls were made is not given here.

Experiments:
[1] = tested on: Botulinum neurotoxin type F light chain protease (Clostridium botulinum); experiment: Clostridium botulinum type F light chain protease inhibitors, microsphere substrate cleavage, validation (AID 588459); conditions: multiplex microsphere protease substrate cleavage assay, flow cytometry; at 10 µM; stronger effect = higher value
[2] = biological target: Botulinum neurotoxin type A (Clostridium botulinum) (UniProt P0DPI0); experiment: BoNT/A light chain protease inhibitors, biochemical, multiplex microsphere flow cytometry, validation set (AID 588460); conditions: at 10 µM, stronger effect = higher value
Botulinum neurotoxin type A (Clostridium botulinum), sequence (P0DPI0 whole entry, looked up): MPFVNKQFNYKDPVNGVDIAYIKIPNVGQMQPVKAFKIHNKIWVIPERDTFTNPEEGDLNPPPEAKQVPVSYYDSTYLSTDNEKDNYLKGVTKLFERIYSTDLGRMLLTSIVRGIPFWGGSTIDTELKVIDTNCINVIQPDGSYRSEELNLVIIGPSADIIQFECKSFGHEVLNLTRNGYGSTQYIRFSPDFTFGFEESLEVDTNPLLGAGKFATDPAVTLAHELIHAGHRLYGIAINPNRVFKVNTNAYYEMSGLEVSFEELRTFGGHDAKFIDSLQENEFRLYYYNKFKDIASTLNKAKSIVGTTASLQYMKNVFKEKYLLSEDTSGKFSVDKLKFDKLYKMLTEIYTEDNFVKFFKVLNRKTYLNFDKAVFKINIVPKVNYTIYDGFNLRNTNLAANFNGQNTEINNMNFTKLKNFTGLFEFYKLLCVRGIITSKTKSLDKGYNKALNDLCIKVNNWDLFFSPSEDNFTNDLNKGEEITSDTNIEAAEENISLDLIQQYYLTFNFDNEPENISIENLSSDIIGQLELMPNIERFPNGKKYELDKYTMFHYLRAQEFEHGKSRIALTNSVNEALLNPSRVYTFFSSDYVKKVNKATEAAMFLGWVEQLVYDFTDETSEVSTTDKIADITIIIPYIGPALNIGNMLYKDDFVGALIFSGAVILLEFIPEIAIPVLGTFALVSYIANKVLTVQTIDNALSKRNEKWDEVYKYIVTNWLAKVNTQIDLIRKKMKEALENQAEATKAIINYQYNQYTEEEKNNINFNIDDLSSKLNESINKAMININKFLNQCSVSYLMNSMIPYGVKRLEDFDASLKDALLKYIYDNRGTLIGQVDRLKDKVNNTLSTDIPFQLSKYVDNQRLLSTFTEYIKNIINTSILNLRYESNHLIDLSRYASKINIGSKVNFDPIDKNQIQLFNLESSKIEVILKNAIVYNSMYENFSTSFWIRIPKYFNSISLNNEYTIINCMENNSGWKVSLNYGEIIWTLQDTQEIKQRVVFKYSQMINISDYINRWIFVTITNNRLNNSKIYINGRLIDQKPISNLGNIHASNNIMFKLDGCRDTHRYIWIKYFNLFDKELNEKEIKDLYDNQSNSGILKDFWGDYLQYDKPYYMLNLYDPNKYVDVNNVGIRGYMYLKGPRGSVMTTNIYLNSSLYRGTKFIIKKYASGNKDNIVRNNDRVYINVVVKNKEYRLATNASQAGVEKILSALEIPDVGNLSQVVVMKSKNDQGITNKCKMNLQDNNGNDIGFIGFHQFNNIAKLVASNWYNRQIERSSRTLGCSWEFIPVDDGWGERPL

[3] = biological target: Lethal factor (Bacillus anthracis) (UniProt P15917); experiment: Bacillus anthracis lethal factor inhibition, microsphere flow cytometry protease assay, validation at 10 µM (AID 588461); conditions: multiplex microsphere protease cleavage assay, stronger effect = higher value
Lethal factor (Bacillus anthracis), sequence (P15917 whole entry, looked up): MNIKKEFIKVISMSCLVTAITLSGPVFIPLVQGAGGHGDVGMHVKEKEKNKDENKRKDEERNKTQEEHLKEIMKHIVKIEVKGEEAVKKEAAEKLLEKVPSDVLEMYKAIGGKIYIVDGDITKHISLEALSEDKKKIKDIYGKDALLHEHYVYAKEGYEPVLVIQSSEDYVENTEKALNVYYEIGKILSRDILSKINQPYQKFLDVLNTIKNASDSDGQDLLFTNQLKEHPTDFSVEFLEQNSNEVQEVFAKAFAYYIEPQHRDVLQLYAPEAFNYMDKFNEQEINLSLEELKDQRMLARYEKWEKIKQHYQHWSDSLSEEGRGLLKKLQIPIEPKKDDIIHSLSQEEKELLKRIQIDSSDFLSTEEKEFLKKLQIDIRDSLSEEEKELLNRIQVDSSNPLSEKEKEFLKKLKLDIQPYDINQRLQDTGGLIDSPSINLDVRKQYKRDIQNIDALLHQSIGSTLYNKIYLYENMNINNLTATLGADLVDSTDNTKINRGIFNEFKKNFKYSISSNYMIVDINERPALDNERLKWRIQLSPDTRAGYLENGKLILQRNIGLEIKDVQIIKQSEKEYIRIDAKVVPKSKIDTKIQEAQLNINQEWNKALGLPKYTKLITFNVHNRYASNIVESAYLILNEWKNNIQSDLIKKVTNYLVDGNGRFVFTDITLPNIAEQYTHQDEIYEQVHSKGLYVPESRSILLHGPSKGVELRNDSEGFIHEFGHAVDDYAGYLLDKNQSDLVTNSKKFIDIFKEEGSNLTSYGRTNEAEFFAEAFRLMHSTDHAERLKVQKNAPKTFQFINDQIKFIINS

| Compound | inhibition [1] | inhibition [2] | inhibition [3] |
| --- | --- | --- | --- |
| CN1CCC(=C2c3ccccc3CC(=O)c3sccc32)CC1 | 8% | 0.8% | -4% |
| COc1ccc(OCc2cccc(C(=O)NN)c2)cc1 | 0.1% | 1.2% | -6.1% |
| CC(NC(=O)c1ccc(OC2CCN(Cc3ccccn3)CC2)cc1)c1ccccc1 (configuration not stated) | 2.8% | 0.5% | 3.4% |
| Fc1ccc(NC(=S)Nc2ccccc2Cl)cc1 | 1.8% | -0.7% | -3.5% |
| Cc1ccccc1NC(=O)NCCc1c[nH]c2ccccc12 | -1.9% | -0.2% | -3.6% |
| CNc1c2c(nn1C)CCCC2 | 0.6% | -1.3% | -3.5% |
| CC(C)C(CCN1C(=O)CCC1=O)C1CCOC(C)(C)C1 (configuration not stated) | 3% | 0.5% | 0.7% |
| CCOC(=O)c1ncn2c1CN(C)C(=O)c1cc(F)ccc1-2 | -1.4% | -1.4% | -2.7% |
| O=C1CN(O)C=C2N=c3ccccc3=C2N1c1ccc([N+](=O)[O-])cc1 | -2.6% | -2.1% | -4.4% |
| CC1=CC2(O)OCCN(CCO)C2=CC1=O (configuration not stated) | -1.5% | -1% | 2.5% |
| CCOC(=O)C1(CCCc2ccccc2)CCN(C2CCN(C(C)=O)CC2)CC1 | 0.1% | 1.4% | -6.4% |
| Clc1ccc(OCCCN2CCCCC2)c(Br)c1 | 1.8% | 0.2% | -3.7% |
| CC(=O)Nc1nnc(S(N)(=O)=O)s1 | 5.4% | -0.3% | -2.6% |
| CC(=O)c1cccc2c(O)c(C3=Nc4ccccc4C3=O)[nH]c12 | -2.1% | 0.6% | 6.7% |
| COc1ccccc1NC(=O)Cn1c(C)cc(=O)c2cccc(OC)c21 | -1.1% | -0.9% | -0.2% |
| CN(C)C(=O)C(CCN1CCC(O)(c2ccc(Cl)cc2)CC1)(c1ccccc1)c1ccccc1 | -1.4% | -1.4% | 7.3% |
| COc1cc2c(cc1OC)CN(Cc1ccc(C)s1)CC2 | 2.4% | 0.7% | -1.2% |
| CCN1C(=O)C(CC(=O)Nc2ccc(F)cc2)N(Cc2ccc3c(c2)OCO3)C1=S (configuration not stated) | -1.3% | -0.3% | -6.1% |
| CCOCC(=O)Nc1ccccc1C(=O)N1CCOCC1 | 32.5% (active) | 14.3% | 6.3% |
| COc1cc(/C=C/C(=O)CC(=O)/C=C/c2ccc(O)c(OC)c2)ccc1O | 12.2% | 9.5% | -0.9% |
| CN(CCCN1CCOCC1)Cc1cn(C)nc1-c1ccccc1F | 0% | -0.8% | -6.1% |
| Cc1ccc(S(=O)(=O)N[C@@H](C)C(=O)N2CCC(C(=O)N3CCC[C@H]3C(=O)O)CC2)cc1 | 1.9% | 1% | -1.7% |
| CCC12CN3CC(CC)(CN(C1)C31C(=O)N(C)c3ccc(C)cc31)C2=O (configuration not stated) | -1.6% | 0.1% | -7.3% |
| O=C(CC(NC(=O)OCc1ccccc1)C(=O)O)OCc1ccccc1 (configuration not stated) | -3.2% | -2.1% | 2.5% |
| COC(=O)c1[nH]c2ccc(F)cc2c1NC(=O)C1=COCCO1 | 0% | 0.8% | -4.9% |
| O=C(O)[C@@H](O)c1ccccc1 | -0.3% | 0% | -3.5% |
| Cc1ccc(OCc2nc(-c3cccnc3)no2)cc1C | -0.8% | 0.4% | -6.5% |
| CC(=O)OC[C@H]1O[C@@H](n2ncc(=O)[nH]c2=O)[C@H](OC(C)=O)[C@@H]1OC(C)=O | -0.5% | -0.3% | 3.7% |
| C[C@]12CCC(=O)C=C1CC[C@@H]1[C@@H]2CC[C@@]2(C)[C@H]1CC[C@]2(O)C(=O)CO | 1.3% | -1.2% | -1.7% |
